# HP1b chromo inh = HTS for Inhibitors of HP1-beta Chromodomain Interactions with Methylated Histone Tails | AID 540317, 2011 | AlphaScreen HP1-beta / biotin-H3K9me3 peptide binding | Potency, µM (series often up to 114 µM), inactives show at the highest dose activity change, negative = inhibition, actives largely listed as inhibitors | 390,000 compounds, 0.56% hits; note: nearly all actives have a fitted effect of over 70% in size
#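 AlphaScreen: HP1-beta (50 nM) preformed 30 min with biotin-H3(1-18)K9me3 peptide (50 nM) in PBS pH 7.4, 0.01% Tween-20. Compound added for 30 min at RT, then streptavidin donor/nickel chelate acceptor beads (10 ug/mL) for 30 min.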
# L3MBTL1 inh = qHTS Assay for the Inhibitors of L3MBTL1. Potency, µM (series often up to 57.1 µM), for inactives: top-dose activity, negative = inhibition, usual class: inhibitors. AlphaScreen L3MBTL1–H3K9me1 peptide binding. 230,000 compounds, 0.66% hits. Lethal(3)malignant brain tumor-like protein 1 (Homo sapiens), Q9Y468; note: % is set by controls: 0 for no effect and ±100 for the full control effect; nearly all actives have a fitted effect of over 60% in size
# Target sequence (Q9Y468 whole entry, looked up): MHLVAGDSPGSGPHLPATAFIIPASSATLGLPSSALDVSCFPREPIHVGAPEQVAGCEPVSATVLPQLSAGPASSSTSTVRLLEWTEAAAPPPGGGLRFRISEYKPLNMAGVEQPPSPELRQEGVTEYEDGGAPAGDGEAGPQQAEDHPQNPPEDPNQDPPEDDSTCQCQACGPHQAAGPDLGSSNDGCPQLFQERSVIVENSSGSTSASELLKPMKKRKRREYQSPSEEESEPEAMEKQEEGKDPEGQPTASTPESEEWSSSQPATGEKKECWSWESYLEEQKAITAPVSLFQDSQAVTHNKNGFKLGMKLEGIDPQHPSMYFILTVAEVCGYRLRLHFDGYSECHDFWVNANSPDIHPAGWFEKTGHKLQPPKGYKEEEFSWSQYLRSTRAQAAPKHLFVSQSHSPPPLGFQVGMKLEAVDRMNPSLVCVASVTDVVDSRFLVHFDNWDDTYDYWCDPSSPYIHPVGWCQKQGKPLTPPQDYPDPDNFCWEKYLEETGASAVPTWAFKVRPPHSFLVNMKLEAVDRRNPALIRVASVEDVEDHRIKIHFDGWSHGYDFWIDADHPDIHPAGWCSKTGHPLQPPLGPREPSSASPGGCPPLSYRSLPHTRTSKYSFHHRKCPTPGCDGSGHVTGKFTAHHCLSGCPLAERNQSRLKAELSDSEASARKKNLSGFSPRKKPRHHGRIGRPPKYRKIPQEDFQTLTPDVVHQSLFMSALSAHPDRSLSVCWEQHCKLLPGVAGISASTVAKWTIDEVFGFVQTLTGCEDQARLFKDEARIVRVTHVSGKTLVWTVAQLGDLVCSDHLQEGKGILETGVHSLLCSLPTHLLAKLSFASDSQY
#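 Read-out is AlphaScreen signal from streptavidin donor and nickel chelate acceptor beads (10 ug/mL final each) bridging L3MBTL1 (50 nM) and biotinylated K9-monomethylated H3(1-15) peptide (75 nM), after 30 min compound exposure at room temperature.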
# JMJD2A Tudor inh = qHTS Assay for Inhibitors of JMJD2A-Tudor Domain; Lysine-specific demethylase 4A (Homo sapiens), O75164; AlphaScreen JMJD2A-Tudor / H3K4me3 peptide binding; Potency, µM (highest dose often 114 µM), inactives show at the top dose activity change, negative = inhibition, most hits filed as inhibitors; 390,000 compounds, 4.4% hits; note: % is set by controls: 0 for no effect and ±100 for the full control effect; nearly all actives have a fitted effect of over 50% in size
# BAZ2B block = qHTS Assay for Inhibitors of BAZ2B; AlphaScreen BAZ2B-H3K14Ac peptide displacement; Potency, µM (highest dose often 114 µM), for inactives: top-dose activity change, negative = inhibition, most hits filed as inhibitors; 360,000 compounds, 4.4% hits; AID 504333, 2011; note: % is set by controls: 0 for no effect and ±100 for the full control effect; nearly all actives have a fitted effect of over 60% in size
#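 BAZ2B 50 nM plus b-H3(5-23)K14Ac 50 nM, PBS pH 7.4/0.01% Tween-20, 30 min RT; compound added (max 110 uM), 30 min RT; streptavidin donor/Ni-chelate acceptor beads 10 ug/mL final, 20 min dark; AlphaScreen read.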
# G9a inh = qHTS Assay for Inhibitors of Histone Lysine Methyltransferase G9a; Histone-lysine N-methyltransferase EHMT2 (Homo sapiens), Q96KQ7; G9a H3K9 monomethylation, AlphaScreen, 2 h; Potency, µM (titrated, usually from 102 µM), for the others: at the top dose activity, negative = inhibition, actives largely listed as inhibitors; 350,000 compounds, 8.8% hits; note: % is set by controls: 0 for no effect and ±100 for the full control effect; nearly all actives have a fitted effect of over 75% in size
#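 Quantitative HTS format: methyltransferase activity on a biotin-tagged H3K9 peptide is measured by AlphaScreen, using a rabbit anti-monomethyl-H3K9 antibody with streptavidin donor and anti-IgG acceptor beads. Final levels are 20 nM enzyme, 500 nM peptide, 20 uM SAM; 2 h RT.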
# Active calls of the source: *; ? = inconclusive; / = not tested or not shown; [ ] = remark or other dose. An excerpt weighted towards active compounds, which were near 11% of everything screened. Calls come from the whole dose curve; as a rule, active = well fitted inhibition curve with a large enough effect; inconclusive = small, poorly fitted or top-dose-only effect; inactive = no such curve, though single readings can be large or run the other way. Potency is the fitted concentration of half-maximal effect.
SMILES,HP1b chromo inh,L3MBTL1 inh,JMJD2A Tudor inh,BAZ2B block,G9a inh
Fc1cccc(NCCc2c[nH]c3ccccc23)n1,13%,/,?,-39%,1%[12.7 µM]
CC1CCN(C(=O)c2cc(-c3cccc(Cl)c3)on2)CC1,57%,/,31%,95%,7%[59 µM]
CC(C)(C)C(=O)Nc1cccc(-c2ncon2)c1,39%,6%,-20%,2%,-6%
CC(=O)Nc1ccc(Nc2nc(-c3cc4ccccc4oc3=O)cs2)cc1,19%,-1%,-6%,-18%,?
CCc1ccc(CN(Cc2ccco2)C(=O)COc2ccc(Cl)cc2C)cc1,44%,/,18%,38%,93%[59 µM]
CCc1ccc(OCCNc2cc(N3CCNC(C)C3)ccc2[N+](=O)[O-])cc1 (stereo not given),?,-20%,40µM*,35µM*,4%[2.33 µM]
Cc1cccc(C(=O)NC(=O)Nc2ccc(-n3nc(C(F)(F)F)cc3C(F)(F)F)cc2)c1,14%,/,-29%,-14%,1%[59 µM]
CCOC(=O)c1ccc(NC(=O)CSc2c3c(nc4cc(Cl)ccc24)CCCC3)cc1,26%,/,-13%,-9%,8%[59 µM]
Cc1ccc(C(=O)N/N=C\c2ccc(-c3ccc(Cl)cc3)o2)cn1,14%,-9%,-19%,-18%,1%
COc1ccc(-n2c(SCC(=O)Nc3ccccc3OC)nc(O)c(Cc3ccccc3)c2=O)cc1,24%,/,-21%,-2%,/
Cc1cc2n(n1)CCC(=O)N2Cc1ccc(C(=O)Nc2cc(Cl)ccc2C)cc1,33%,/,7%,-11%,-7%[59 µM]
O=C1C(NS(=O)(=O)c2ccc(Br)cc2)=C(N2CCCCC2)C(=O)c2ccccc21,10µM*,/,8.9µM*,5µM*,8.9µM*
O=C(CSc1nc2ccc(S(=O)(=O)N3CCOCC3)cc2[nH]1)N1CCOCC1,?,/,79µM*,-37%,1.8µM*
C[C@H](NC(=O)C1CC(=O)N(c2ccc3c(c2)OCO3)C1)C(=O)NC1CCCCC1 (stereo not given in full),15%,/,?,0%,13%
O=C(CNCC1CCCO1)Nc1ccccc1N1CCCCCC1 (stereo not given),-14%,-3%,?,?,45µM*
S=c1[nH]nc(-c2ccncc2)n1/N=C/c1cn(-c2ccccc2)nc1-c1ccc(Cl)cc1,12%,/,-35%,-4%,-12%
Cc1ccc(C2(C)NC(=O)N(CC(=O)NCCC3=CCCCC3)C2=O)cc1 (stereo not given),59%,/,-15%,15%,?
COc1ccc(N2CCN(CCCNC(=O)c3cc(Nc4ccccc4OC)nc4ccccc34)CC2)cc1,?,/,35µM*,10µM*,10µM*
Cc1cc(CN(C)C(=O)CC2C(=O)NCCN2Cc2c(F)cccc2Cl)n[nH]1 (stereo not given),24%,-2%,9%,33%,40µM*
COc1ccc(Nc2cc(C(=O)NCc3ccccc3)c3ccccc3n2)c(OC)c1,31%,/,?,/,-32%[59 µM]
c1coc(CN2CCN(C(c3cccs3)c3nnnn3C3CCCC3)CC2)c1 (stereo not given),17%,7%,?,?,50µM*
Cc1cc(/C=C2/SC(=S)N(c3cccc(Cl)c3)C2=O)c(C)n1-c1cccnc1,-22%,/,?,/,/
Cc1cc(C)c(NC(=O)c2cc(CN3CCOCC3)on2)c(C)c1,9%,/,-9%,-5%,14%[59 µM]
CCC1CN(C(=O)Nc2cccc3c2CCCC3)c2cc(C)ccc2O1 (stereo not given),19%,/,-13%,-12%,-3%[59 µM]
COc1cccc2c1cc1c(=O)n(CC(=O)N3CCN(c4cccc(C)c4)C(C)C3)nc(C)n12 (stereo not given),79%,/,-15%,21%,22%[59 µM]
SMILES,HP1b chromo inh,L3MBTL1 inh,JMJD2A Tudor inh,BAZ2B block,G9a inh
COc1cc(CC2COC(c3ccc(O)c(OC)c3)C2COC(C)=O)ccc1O (stereo not given),?,/,50µM*,40µM*,?
CSCCC(NC(=O)c1cccc(S(=O)(=O)N2CCN(C(C)=O)CC2)c1)c1nc2ccccc2[nH]1 (stereo not given),37%,/,-19%,/,/
CC(C)c1c(O)c(-c2cc3c(c(C(C)C)c2O)CCC2C(C)(C)CCC[C@@]32C)cc2c1CCC1C(C)(C)CCC[C@@]21C (stereo not given in full),/,/,/,/,1%[2.33 µM]
Cc1cccc(NC(=O)C(C)N2C(=O)c3ccccc3S2(=O)=O)n1 (stereo not given),3%,-7%,1%,11%,7%
O=C(CSc1nccn1Cc1ccc(F)cc1)Nc1nc2ccccc2s1,-18%[57 µM],/,?,?,-47%[59 µM]
COc1ccc(S(=O)(=O)N2CCN(Cc3ccccc3)CC2)cc1,10%,-2%,-12%,11%,0%[59 µM]
CN(C)c1ccc(C2CC(=O)C=C(Nc3ccccc3N)C2)cc1 (stereo not given),-6%,?,?,45µM*,/
CCc1cc(=O)oc2c(C)c3c(cc12)CN(CCc1ccccc1OC)CO3,65%,/,-2%,-2%,9%[59 µM]
COc1ccc(N/C=C2\CCOC2=O)cc1,7%,6%,-24%,-1%,9%[59 µM]
CC(=O)Nc1nnc(S(=O)(=O)N2CCN(c3ccc(Cl)cc3[N+](=O)[O-])CC2)s1,0%,/,-8%,-32%,8%
CN(C)S(=O)(=O)N(CC(=O)NCCSCc1ccccc1Cl)c1ccccc1,0%,/,-14%,-4%,5%[59 µM]
O=C1CC(Cc2ccccc2)C(=O)N1CCCn1ccnc1 (stereo not given),/,4%,/,50µM*,?
N#Cc1c(-c2ccncc2)c2c([nH]c1=S)CCCC2,-30%,-3%,2.2µM*,?,2.2µM*
CCN(CC)c1ccc(NC(=O)CCc2nc3cccnc3n2Cc2cccs2)c(C)c1,-15%,/,20µM*,?,8.9µM*
Cc1cc(C(N)=O)c2ccccc2n1,23%,5%,-12%,/,-6%[59 µM]
Oc1ccc(/C=N/N2CCN(C3c4ccccc4-c4ccccc43)CC2)c(O)c1,?,?,40µM*,?,40µM*
S=c1[nH]nc(-c2cccnc2)n1/N=C/C=C/c1ccccc1,-19%,-8%,7.1µM*,-33%,1.8µM*
Cc1ccc(CN2CCc3nc(Nc4ccc5c(c4)OCCO5)ncc3C2)cc1,?,/,45µM*,40µM*,-24%[12.7 µM]
O=C(N=C1SC2CS(=O)(=O)CC2N1c1ccc(Cl)cc1Cl)C1CC1 (stereo not given),27%,/,-10%,-23%,79µM*
CC1CN2C(c3ccc([N+](=O)[O-])cc3)=CSC2=N1 (stereo not given),?,2%[2.29 µM],79µM*,-6%,14%[0.501 µM]
O=C(CCc1nc(-c2ccccc2)no1)Nc1cccnc1,20%,/,-4%,3%,56µM*
CC(C)(C)NCc1cc(Cl)ccc1OCc1cccs1,33%,-3%,-10%,-12%,?
COc1ccc(C)cc1Nc1n[n+](-c2ccccc2)c(-c2ccc(OC)c(OC)c2OC)s1,-3%,-5%,?,?,/
CCCCCC(=O)Nc1ccc(N2CCOCC2)c(S(=O)(=O)Nc2ccc(OC)cc2)c1,10%,-1%,-15%,9%,11µM*

# High-throughput results from PubChem BioAssay.
